Results filed as inconclusive are left out. The source made the active and inactive calls. Unless noted, calls follow the shape of the dose curve; as a rule, active = well fitted curve in the direction sought with a large enough effect; inconclusive = small, poorly fitted or top-dose-only effect, or another doubt; inactive = no such curve, though single readings can be large; an effect the other way counts as inactive or inconclusive. Where only a bound is given, the exact number is not on record here.

Test [1] is described as follows: AP1 Signaling Pathway (AID 357; active = well fitted curve in either direction with a large enough effect, not every such curve was filed as active;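 also: ME-180 reporter cells stimulated with EGF at its EC50 level; % is scaled to controls: 0 for no effect and ±100 for the full control effect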). Summed up: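 Cells are seeded overnight, exposed to compound titrations and an EC50 level of EGF for 5 hours at 37 °C, then loaded with CCF4 dye for 2.5 hours. Beta-lactamase activity under the AP-1 element is read as a blue/green ratio.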
In test [2] the target is Cytochrome P450 1A2 (Homo sapiens) (UniProt P05177). Kind of test: p450-cyp1a2 (AID 410; calls by dose curve;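 also: -100% = full effect of reference inhibitor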). An outline of the steps: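 Read-out is luminescence from luciferin produced by CYP1A2 demethylation of Luciferin-ME (100uM, at Km). Detection reagent stopped the 60 min NADPH-dependent reaction; signals were normalized to 57 uM furafylline.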
Chain of Cytochrome P450 1A2 (Homo sapiens) (P05177 whole entry, looked up): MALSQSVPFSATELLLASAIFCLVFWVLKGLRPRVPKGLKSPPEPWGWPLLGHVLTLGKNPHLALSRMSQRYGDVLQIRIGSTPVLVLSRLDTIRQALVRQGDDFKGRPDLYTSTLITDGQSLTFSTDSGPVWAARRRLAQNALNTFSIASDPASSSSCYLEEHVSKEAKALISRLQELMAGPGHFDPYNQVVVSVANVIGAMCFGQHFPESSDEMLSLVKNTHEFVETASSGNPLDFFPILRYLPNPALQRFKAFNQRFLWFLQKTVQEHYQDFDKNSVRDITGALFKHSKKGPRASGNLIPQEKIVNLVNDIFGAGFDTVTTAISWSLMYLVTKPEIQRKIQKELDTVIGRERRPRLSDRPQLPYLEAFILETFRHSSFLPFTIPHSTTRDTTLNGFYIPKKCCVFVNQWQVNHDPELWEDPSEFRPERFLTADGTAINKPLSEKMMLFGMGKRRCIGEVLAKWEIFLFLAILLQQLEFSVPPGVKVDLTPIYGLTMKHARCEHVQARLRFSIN
A short description of test [3]: NFAT Signaling Pathway (AID 444; active = well fitted curve in either direction with a large enough effect, not every such curve was filed as active;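 also: carbachol stimulus at about its EC50 of 1 µM final; % is scaled to controls: 0 for no effect and ±100 for the full control effect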). The following applies: Jurkat NFAT-bla M1, carbachol, beta-lactamase ratio, 5 h. An outline of the steps: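 Jurkat cells carrying an NFAT-driven β-lactamase reporter and co-transfected muscarinic M1 receptor were treated with compound plus carbachol (1 uM final, an EC50 level) for 5 h at 37 °C. CCF4 loading followed for 1 h at RT; 460/530 nm ratio gave %activity.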

Test [4] can be described thus: Stat Signaling Pathway (AID 446; active = well fitted curve in either direction with a large enough effect, not every such curve was filed as active;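 also: ME-180 cervical cancer cells given 40 pM IL-6 alongside compound; SIE-controlled beta-lactamase reporter measured as 460/530 nm FRET emission ratio; % is scaled to controls: 0 for no effect and ±100 for the full control effect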). Summed up: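 Overnight-plated ME-180 cells bearing a STAT Inducible Element beta-lactamase reporter; 5 h co-exposure to compound and 40 pM IL-6; values normalized to 300 pM IL-6 and 125 nM JAK inhibitor controls.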
Test [5] has as its target Mitogen-activated protein kinase 10 (Mus musculus) (UniProt Q61831). Kind of test: JNK3 AlphaScreen Assay (AID 530; active = well fitted curve in either direction with a large enough effect, not every such curve was filed as active;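 also: kinase came from lysate of stimulated human HepG2 cells; signal reports phosphorylation of biotinylated GST-cJun 1-79 at Ser73 with 10 µM ATP; % is scaled to controls: 0 for no effect and ±100 for the full control effect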). An outline of the steps:
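Biotinylated GST-cJun(1-79) served as substrate for JNK3 in HepG2 lysates stimulated with IL-1beta and TNF-alpha. ATP was 10 uM final, pH 7.6. Ser73 phosphorylation was quantified by AlphaScreen (680 nm excitation).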
For orientation: Alpha assays give light when donor and acceptor beads are brought close together.

For test [6], the target named is 3',5'-cyclic-AMP phosphodiesterase 4B (Homo sapiens) (UniProt Q07343). In words: qHTS Assay for Inhibitors of PDE-IV (AID 607; active = well fitted activation curve with a large enough effect in the main read-out, with a control signal flat, not every such curve was filed as active; also: % of control where 0% means no effect). Summed up:
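Live HEK293 cells with a modified cyclic nucleotide-gated (CNG) channel report intracellular cAMP via membrane-potential dye fluorescence (ex 535/em 590 nm). Endogenous PDE-IV was targeted. Compounds were tested at up to 22.9 uM final; RO 20-1724 100 uM served as control.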
A general note: In qHTS, concentration-response curves come from the screen itself.

Test [7] has as its target Cytochrome P450 2D6 (Homo sapiens) (UniProt P10635). Kind of test: qHTS Assay for Inhibitors and Substrates of Cytochrome P450 2D6 (AID 891).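 Also: luciferin methyl ether substrate demethylated by CYP2D6 with NADPH regeneration; % is scaled to controls: 0 for no effect and ±100 for the full control effect; nearly all actives have a fitted effect of over 60% in size.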 An outline of the steps:
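Luminescent read-out of luciferin formed by 5 nM human CYP2D6 demethylating 30 uM Luciferin-ME EGE (Km level) over 60 min at room temperature after NADPH regeneration addition. Data normalized to full inhibition by 1.43 uM quinidine.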

Test [8] addresses Cytochrome P450 2C19 (Homo sapiens) (UniProt P33261). Kind of test: qHTS Assay for Inhibitors and Substrates of Cytochrome P450 2C19 (AID 899). Also: % is scaled to controls: 0 for no effect and ±100 for the full control effect; nearly all actives have a fitted effect of over 60% in size. Summed up:
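In 50mM KPO4, the reaction held 5nM enzyme and KM-level (10uM) Luciferin-H EGE; it ran 60 min at 37C after NADPH regeneration and a 10 min compound preincubation. Luminescence values were scaled to 57uM ketoconazole as complete inhibition.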

Test [9] can be described thus: Confirmation and Secondary Assay for Modulators of Hemoglobin Beta Chain Splicing at IVS2 705 locus (AID 930).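 Also: HeLa cells stably expressing the EGFP-705 splicing reporter; GFP fluorescence per well restored by corrected splicing of the IVS2-705 intron in EGFP; % of control where 0% means no effect.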 Summed up: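 Stable HeLa line with EGFP disrupted by mutant beta-globin intron 2 (705). Overnight attachment, then 2 days of compound at 37C, 5% CO2. Signal: peak GFP intensity summed over objects 5-250 µm.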
Test [10] concerns the target DNA dC->dU-editing enzyme APOBEC-3G (Homo sapiens) (UniProt Q9HC16). Kind of test: qHTS for inhibitors of Vif-A3G interactions: Validation (AID 588379). Also: 0% is about no effect. An outline of the steps:
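Yellow fluorescence (Ex 488, Em 500-530) of Vif-coexpressing HeLa A3G-eYFP cells, scanned by Acumen cytometer, reports blocked A3G degradation. Cells plated at 700/well overnight at 37 deg C before compound addition, then a further overnight compound incubation at 37 deg C.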

The test system of test [11] is Zika virus NS2B-NS3 protease. In words: Primary screen GU AMC qHTS for Zika virus inhibitors (AID 1347154).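 Also: 0% = no-inhibitor control and -100% = no-enzyme control; nearly all actives have a fitted effect of over 70% in size.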 An outline of the steps:
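Unlinked Zika NS2B hydrophilic domain/NS3 protease domain noncovalent complex (25 nM final) in 10 mM Tris-HCl pH 8.0, 0.01% Tween 20, with AMC peptide substrate. Fluorescence (ex 340, em 450 nm) change over 15 min, room temperature; percent inhibition fitted to 4-parameter Hill equation.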

Test [12] in a line: Primary qHTS for small molecule stabilizers of the endoplasmic reticulum resident proteome: Secreted ER Calcium Modulated Protein (SERCaMP) assay (AID 1508630). Also: % is scaled to controls: 0 for no effect and ±100 for the full control effect. An outline of the steps:
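The SH-SY5Y reporter protocol was run at 3 concentrations up to 38.3 uM (primary) or 11 concentrations (follow-up): 16 h compound, 100 nM thapsigargin for 4 h, then extracellular luciferase luminescence.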

Test [13] concerns the target Glucocorticoid receptor (Homo sapiens) (UniProt P04150). Kind of test: GR-GFP Redistribution (AID 450;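 active = compounds whose dose series gives a full or clear partial fitted curve of increased nuclear translocation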; also: potency is read from the fitted curve at half-maximal effect). The settings on record: U2OS GR-GFP nuclear translocation, laser cytometry, 2 h.
Test [14] shares this target. In words: GR-EFC Redistribution (AID 451; calls by dose curve; also: potency is read from the fitted curve at half-maximal effect). The settings on record: CHO-K1 GR-EFC translocation, beta-gal luminescence, 2 h. Summed up:
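CHO-K1 cells stably expressing nuclear-localized β-gal enzyme acceptor and GR fused C-terminally to the enzyme donor fragment; ligand-driven nuclear translocation restores β-gal by complementation. Compounds titrated up to 46 uM final, 2 h at 37 °C; luminescence read.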

Test [15] can be described thus: qHTS Assay for Lipid Storage Modulators (AID 1519; calls by dose curve). The settings on record: Drosophila S3 cells, BODIPY lipid droplet/cell ratio, laser cytometry, cells loaded with oleic acid; for activity change, negative = inhibition: at 57.5 µM (top of the series). An outline of the steps:
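Cells seeded at 5,000 per well were treated with compounds over a concentration series and loaded with oleic acid (400 uM, as added). Lipid droplet fluorescence (488 nm excitation, 500-530 nm channel) was read by laser-scanning cytometry and normalized to 20 uM Triacsin C.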

The target of test [16] is Cytochrome P450 3A4 (Homo sapiens) (UniProt P08684). Kind of test: qHTS Assay for Inhibitors and Substrates of Cytochrome P450 3A4 (AID 884). Also: % is scaled to controls: 0 for no effect and ±100 for the full control effect; nearly all actives have a fitted effect of over 50% in size. An outline of the steps: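 Luminescent readout of luciferin produced by CYP3A4 (20 nM) dealkylation of Luciferin-PPXE, 25 uM (its KM). NADPH-driven reaction ran 60 min at RT after 10 min compound preincubation; data scaled to 57 uM ketoconazole as 100% inhibition.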
Chain of Cytochrome P450 3A4 (Homo sapiens) (P08684 whole entry, looked up): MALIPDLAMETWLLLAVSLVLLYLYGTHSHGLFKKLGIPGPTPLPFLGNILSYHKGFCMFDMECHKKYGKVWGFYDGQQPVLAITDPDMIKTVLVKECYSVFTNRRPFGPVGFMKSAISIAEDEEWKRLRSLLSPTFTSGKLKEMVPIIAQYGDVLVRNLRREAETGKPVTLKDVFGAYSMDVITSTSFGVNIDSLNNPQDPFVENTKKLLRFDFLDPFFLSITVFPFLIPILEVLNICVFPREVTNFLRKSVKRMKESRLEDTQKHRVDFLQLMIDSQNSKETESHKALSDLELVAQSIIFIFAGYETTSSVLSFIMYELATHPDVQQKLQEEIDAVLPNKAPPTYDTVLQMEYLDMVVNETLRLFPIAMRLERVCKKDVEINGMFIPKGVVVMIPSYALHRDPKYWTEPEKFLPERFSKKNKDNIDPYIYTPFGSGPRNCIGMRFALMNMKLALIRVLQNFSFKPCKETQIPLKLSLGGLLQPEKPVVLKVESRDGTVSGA

Where [17] appears, read: measured here: cell count channel max response.
The mark [18] stands for this setting: measured here: lipid channel max response.

Chain of 3',5'-cyclic-AMP phosphodiesterase 4B (Homo sapiens) (Q07343 whole entry, looked up): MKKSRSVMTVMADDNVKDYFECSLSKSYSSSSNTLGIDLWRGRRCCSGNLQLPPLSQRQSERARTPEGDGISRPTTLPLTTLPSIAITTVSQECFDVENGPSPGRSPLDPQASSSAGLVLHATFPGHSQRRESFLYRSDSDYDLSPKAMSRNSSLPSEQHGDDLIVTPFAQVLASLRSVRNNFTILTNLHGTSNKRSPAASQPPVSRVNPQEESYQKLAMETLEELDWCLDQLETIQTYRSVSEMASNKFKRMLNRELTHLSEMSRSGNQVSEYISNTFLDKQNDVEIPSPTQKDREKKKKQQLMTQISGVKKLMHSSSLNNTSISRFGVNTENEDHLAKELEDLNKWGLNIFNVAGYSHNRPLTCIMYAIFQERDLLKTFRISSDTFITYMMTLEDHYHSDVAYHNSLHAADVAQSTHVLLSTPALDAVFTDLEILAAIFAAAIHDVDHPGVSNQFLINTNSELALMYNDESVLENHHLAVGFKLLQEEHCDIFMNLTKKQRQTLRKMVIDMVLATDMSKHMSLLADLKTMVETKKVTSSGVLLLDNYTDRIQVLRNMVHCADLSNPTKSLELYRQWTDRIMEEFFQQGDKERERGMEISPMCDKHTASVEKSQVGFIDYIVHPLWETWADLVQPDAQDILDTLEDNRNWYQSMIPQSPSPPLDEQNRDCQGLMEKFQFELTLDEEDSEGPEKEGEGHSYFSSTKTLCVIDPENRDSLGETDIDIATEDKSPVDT
Chain of DNA dC->dU-editing enzyme APOBEC-3G (Homo sapiens) (Q9HC16 whole entry, looked up): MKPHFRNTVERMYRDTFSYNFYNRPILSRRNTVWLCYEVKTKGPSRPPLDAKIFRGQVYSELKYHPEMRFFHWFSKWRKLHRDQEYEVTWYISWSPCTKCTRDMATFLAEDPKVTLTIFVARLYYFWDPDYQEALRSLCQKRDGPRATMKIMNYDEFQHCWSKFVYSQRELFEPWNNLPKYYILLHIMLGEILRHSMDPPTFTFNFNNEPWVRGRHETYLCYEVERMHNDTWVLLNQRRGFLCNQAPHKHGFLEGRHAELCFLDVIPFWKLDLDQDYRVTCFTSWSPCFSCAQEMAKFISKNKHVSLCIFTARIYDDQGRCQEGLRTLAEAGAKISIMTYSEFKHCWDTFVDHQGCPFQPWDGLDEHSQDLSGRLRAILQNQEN
Chain of Glucocorticoid receptor (Homo sapiens) (P04150 whole entry, looked up): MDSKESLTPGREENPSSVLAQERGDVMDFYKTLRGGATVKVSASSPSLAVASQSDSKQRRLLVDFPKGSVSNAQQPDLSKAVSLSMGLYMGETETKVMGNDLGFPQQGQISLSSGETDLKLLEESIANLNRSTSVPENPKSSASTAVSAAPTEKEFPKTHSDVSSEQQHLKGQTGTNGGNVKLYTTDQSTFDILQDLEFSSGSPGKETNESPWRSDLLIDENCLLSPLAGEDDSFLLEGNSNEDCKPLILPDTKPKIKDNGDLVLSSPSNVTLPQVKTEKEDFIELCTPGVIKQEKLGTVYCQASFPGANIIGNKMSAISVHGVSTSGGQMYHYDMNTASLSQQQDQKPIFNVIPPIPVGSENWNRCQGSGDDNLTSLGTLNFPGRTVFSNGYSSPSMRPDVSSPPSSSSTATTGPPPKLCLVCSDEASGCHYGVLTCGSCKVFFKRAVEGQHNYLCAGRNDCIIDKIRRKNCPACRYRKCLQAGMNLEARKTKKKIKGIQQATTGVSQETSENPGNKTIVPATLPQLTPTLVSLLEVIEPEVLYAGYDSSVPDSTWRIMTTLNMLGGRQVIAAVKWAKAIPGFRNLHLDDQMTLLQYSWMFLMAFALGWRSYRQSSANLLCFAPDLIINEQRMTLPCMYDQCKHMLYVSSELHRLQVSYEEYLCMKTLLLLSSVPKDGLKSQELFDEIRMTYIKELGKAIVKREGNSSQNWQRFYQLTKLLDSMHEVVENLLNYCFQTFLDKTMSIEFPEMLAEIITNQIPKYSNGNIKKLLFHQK
Chain of Cytochrome P450 2D6 (Homo sapiens) (P10635 whole entry, looked up): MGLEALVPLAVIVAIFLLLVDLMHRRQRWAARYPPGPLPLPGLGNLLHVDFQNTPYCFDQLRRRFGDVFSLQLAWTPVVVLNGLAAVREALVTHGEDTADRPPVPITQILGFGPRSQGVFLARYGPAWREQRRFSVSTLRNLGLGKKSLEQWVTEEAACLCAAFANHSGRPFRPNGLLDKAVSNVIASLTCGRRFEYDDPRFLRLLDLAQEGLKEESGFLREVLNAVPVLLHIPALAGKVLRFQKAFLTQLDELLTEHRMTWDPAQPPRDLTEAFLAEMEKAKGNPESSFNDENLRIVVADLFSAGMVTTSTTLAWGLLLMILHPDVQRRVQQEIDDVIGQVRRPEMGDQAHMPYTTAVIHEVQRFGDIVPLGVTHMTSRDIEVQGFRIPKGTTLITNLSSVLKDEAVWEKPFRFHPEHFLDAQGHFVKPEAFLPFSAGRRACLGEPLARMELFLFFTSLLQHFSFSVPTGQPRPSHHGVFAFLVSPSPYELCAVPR
Chain of Cytochrome P450 2C19 (Homo sapiens) (P33261 whole entry, looked up): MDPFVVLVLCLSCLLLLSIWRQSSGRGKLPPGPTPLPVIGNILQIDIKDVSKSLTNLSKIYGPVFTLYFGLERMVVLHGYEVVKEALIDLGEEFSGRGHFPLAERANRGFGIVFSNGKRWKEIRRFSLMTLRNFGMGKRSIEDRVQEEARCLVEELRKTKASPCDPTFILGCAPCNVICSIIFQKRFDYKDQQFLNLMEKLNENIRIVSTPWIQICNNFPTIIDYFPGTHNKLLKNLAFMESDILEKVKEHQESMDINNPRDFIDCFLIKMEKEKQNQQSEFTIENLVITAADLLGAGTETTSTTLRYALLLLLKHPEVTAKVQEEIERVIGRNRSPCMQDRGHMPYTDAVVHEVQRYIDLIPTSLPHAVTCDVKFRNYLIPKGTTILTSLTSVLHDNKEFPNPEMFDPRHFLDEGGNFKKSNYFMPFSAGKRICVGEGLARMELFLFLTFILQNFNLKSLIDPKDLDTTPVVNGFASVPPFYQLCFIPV

For the compound `CN1CCN(C(=O)O[C@@H]2c3nccnc3C(=O)N2c2ccc(Cl)cn2)CC1`, the outcome in test [1], in test [4], in [5] and in test [9] was inactive. The Potency entry in test [2], in test [6], in [7], in test [8], in test [10] and in test [11] was “inactive” in each case. For the same compound, the Potency result in test [12] was “inactive”. Further, the activity change, negative = inhibition in test [3] (at 38 µM (top of the series)) is -27.2% (inactive).

On to `CNCC/C=C\c1cccnc1`, for which the Potency entry in test [2], in test [6], in [10], in [11] and in test [12] was “inactive” throughout. The Potency in test [13] and in test [14] was > 46 µM (inactive) each time. Besides, in [5], the result was inactive. Besides, the activity change, negative = inhibition in [15] was 4.36% (inactive). In addition, the max response is -7.59% in [15] (setting [17]) and -3.17% in [15] (setting [18]).

`CCN1C[C@]2(C)CC[C@H](O)[C@@]34C5C[C@@H]6[C@@H](OC)C[C@@](O)(C5[C@H]6O)[C@@H](CC23)[C@@H]14` (stereo not given in full): the Potency entry in test [16], in test [10], in test [11] and in [12] was “inactive” in each case. Moreover, in test [15], the activity change, negative = inhibition is 1.68% (inactive). Further, the max response in test [15] (setting [17]) is -11.5%; in test [15] (setting [18]) it was -11%.

For the compound `CCCC(=O)OCC[N+](C)(C)C`, the call in [1] and in test [4] was inactive. For the same compound, the activity change, negative = inhibition in test [3] (at 17.2 µM (top of the series)) is 5.08% (inactive). In addition, the Potency entry in test [11] and in test [12] was “inactive” in each case.

For the origin of these results see PubChem BioAssay (NCATS).
